This passage reports growth results from PubChem BioAssay (NCI).

Some test systems named below: NCI-H23 lung; NCI-H226 lung; HOP-62 NSCLC; NCI-H460 lung; HOP-92 NSCLC; NCI-H522 lung; A549/ATCC NSCLC; 786-0 renal; COLO 205 colon; DU-145 prostate; K-562 leukemia; MALME-3M melanoma; MDA-MB-231 breast; RXF 393 renal; SF-268 CNS; SF-295 CNS; SF-539 CNS; M14 melanoma; UACC-257 melanoma.
Holding throughout (test): NCI-60 one-dose screen, 48 h (100 = growth as untreated, 0 = no growth, -100 = all killed)
Settings in all cases: 10 µM

Structures are written as SMILES. The panel holds about 83,000 compounds, 20% with a hit somewhere; the sample as a whole holds those more often.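 Plates (96-well) were seeded with cells, treated with compound at one concentration, and incubated for 48 hours before percent growth was determined.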 Values without a mark were called inactive. Active and inactive are the calls of the source. Rule for the calls: active = growth percent below 10; inactive = the rest.

With `CNC(=O)c1cc(Oc2ccc3c(c2)sc2nc(-c4ccc(NC(=O)Nc5ccc(Cl)c(C(F)(F)F)c5)cc4)cn23)ccn1`, the growth with NCI-H23 lung was 84.7%; in the experiment with NCI-H226 lung, 101%; in the experiment on HOP-62 NSCLC, 79.1%; in the experiment on NCI-H460 lung, 92.5%; with HOP-92 NSCLC it was 88.6%; in the experiment with NCI-H522 lung it was 59%. The growth in the experiment on A549/ATCC NSCLC was 79.8%; in the experiment with 786-0 renal, 72.6%; in the experiment on COLO 205 colon it was 89.6%; in the experiment with DU-145 prostate, 75.5%; in the experiment with K-562 leukemia, 74.7%; in the experiment on MALME-3M melanoma it was 83.7%. The growth with MDA-MB-231 breast is 77.4%; in the experiment with RXF 393 renal, 84.6%; in the experiment with SF-268 CNS it was 84.8%; in the experiment with SF-295 CNS, 76.3%; in the experiment on SF-539 CNS, 56.2%; in the experiment on M14 melanoma it was 85.5%.

Turning to `CC(=O)N[C@H](C(=O)N[C@@H](CCCNC(=N)N)C(=O)N[C@@H](CCCCN)C(=O)N[C@@H](CCCNC(=N)N)C(=O)N[C@]1(C)CCCCCC/C=C\CCC[C@@](C)(C(=O)N[C@@H](CCCNC(=N)N)C(=O)N[C@@H](CCC(=O)O)C(=O)N[C@@H](CC(C)C)C(=O)N[C@H](C(=O)N[C@@H](CCC(=O)O)C(N)=O)C(C)C)NC(=O)[C@H](CCC(N)=O)NC(=O)[C@H](CC(C)C)NC(=O)[C@H](CC(C)C)NC(=O)[C@H](CCCNC(=N)N)NC(=O)[C@H](CCCNC(=N)N)NC(=O)[C@H](CC(C)C)NC1=O)C(C)C`, the growth was 1.83% (active) with NCI-H23 lung; 9.55% (active) in the experiment with NCI-H226 lung; -31.5% (active) in the experiment on HOP-62 NSCLC; -9.29% (active) with NCI-H460 lung; -63.6% (active) in the experiment on HOP-92 NSCLC; 28.7% with NCI-H522 lung. The growth is 12.4% in the experiment on A549/ATCC NSCLC; -51.4% (active) in the experiment with 786-0 renal; -29.5% (active) with COLO 205 colon; -72.7% (active) in the experiment with DU-145 prostate; -18.8% (active) in the experiment on K-562 leukemia; -28.7% (active) in the experiment with MALME-3M melanoma. Besides, the growth with MDA-MB-231 breast is -39.5% (active); in the experiment with RXF 393 renal it was -51.5% (active); in the experiment on SF-268 CNS it was -51.5% (active); in the experiment on SF-295 CNS it was 14.3%; with SF-539 CNS it was -47% (active); with M14 melanoma it was -41.9% (active).

Regarding `CCn1c(SCCc2ccccc2)nnc1-c1nn(-c2ccc(Cl)cc2Cl)c(-c2ccc(Cl)cc2)c1C`, the growth with NCI-H23 lung was 62.2%; in the experiment with NCI-H226 lung it was 58%; with HOP-62 NSCLC, 101%; with NCI-H460 lung, 73.7%; with HOP-92 NSCLC it was 85%; in the experiment on NCI-H522 lung, 61.1%. In addition, the growth was 65.1% with A549/ATCC NSCLC; 72.9% with 786-0 renal; 77.7% in the experiment on COLO 205 colon; 84.7% with DU-145 prostate; 48.1% in the experiment on K-562 leukemia; 96% in the experiment on MALME-3M melanoma. For the same compound, the growth with MDA-MB-231 breast was 81.1%; with RXF 393 renal, 66%; in the experiment with SF-268 CNS, 77.4%; in the experiment with SF-295 CNS it was 65.7%; with SF-539 CNS it was 85.9%; in the experiment with M14 melanoma, 72.8%.

As for `Cc1ccc(NCCNCC(C)(C)O)c2c(=O)c3ccc(Cl)cc3sc12`, the growth with NCI-H23 lung is 52%; in the experiment on NCI-H226 lung it was 76.6%; in the experiment on HOP-62 NSCLC it was 80.1%; in the experiment on NCI-H460 lung, -73.7% (active); in the experiment on HOP-92 NSCLC, 21%; with NCI-H522 lung, 49.4%. Besides, the growth in the experiment on A549/ATCC NSCLC is -42.9% (active); with 786-0 renal, 54%; in the experiment with COLO 205 colon it was -79.2% (active); with DU-145 prostate, 5.67% (active); in the experiment with K-562 leukemia, -63.1% (active); with MALME-3M melanoma it was -71.8% (active). Moreover, the growth in the experiment with MDA-MB-231 breast was -36.9% (active); in the experiment with RXF 393 renal it was 24.2%; in the experiment on SF-268 CNS it was 39.4%; in the experiment with SF-295 CNS, 74.1%; in the experiment with SF-539 CNS, 69.8%; in the experiment on UACC-257 melanoma it was 78.5%. Also, the growth in the experiment with M14 melanoma was -78.7% (active).

For the compound `COc1cc(Cc2cc(-c3ccccc3)n[nH]c2=O)cc(OC)c1OC`, the growth with NCI-H23 lung is 65.5%; in the experiment with NCI-H226 lung, 68.5%; in the experiment on HOP-62 NSCLC, 73%; with NCI-H460 lung it was 44.5%; in the experiment on HOP-92 NSCLC it was 35.8%; in the experiment on NCI-H522 lung, 52.9%. The growth was 53.5% in the experiment on A549/ATCC NSCLC; 74.3% in the experiment on 786-0 renal; 56.3% in the experiment on COLO 205 colon; 84.2% with DU-145 prostate; 19.3% in the experiment with K-562 leukemia; 71.8% with MALME-3M melanoma. Further, the growth in the experiment on MDA-MB-231 breast was 54.7%; in the experiment with RXF 393 renal it was 60%; in the experiment on SF-268 CNS, 69.8%; in the experiment with SF-295 CNS, 61.3%; with SF-539 CNS, 61.4%; in the experiment with M14 melanoma, 18.4%.

As for `CC(=O)N[C@H](C(=O)N[C@@H](CCCNC(=N)N)C(=O)N[C@@H](CCCCN)C(=O)N[C@@H](CCCNC(=N)N)C(=O)NC(C(=O)N[C@@H](CC(C)C)C(=O)N[C@@H](CCCNC(=N)N)C(=O)N[C@@]1(C)CCC/C=C\CCC[C@@](C)(C(=O)N[C@@H](CCCNC(=N)N)C(=O)N[C@@H](CCC(=O)O)C(=O)N[C@@H](CC(C)C)C(=O)N[C@H](C(=O)N[C@@H](CCC(=O)O)C(N)=O)C(C)C)NC(=O)[C@H](CCC(N)=O)NC(=O)[C@H](CC(C)C)NC(=O)[C@H](CC(C)C)NC1=O)[C@@H](C)O)C(C)C` (stereo not given in full), the growth was -34.6% (active) in the experiment with NCI-H23 lung; 7.17% (active) in the experiment on NCI-H226 lung; -43.1% (active) in the experiment on HOP-62 NSCLC; -63.6% (active) in the experiment with NCI-H460 lung; -76% (active) with HOP-92 NSCLC; 36.5% in the experiment with NCI-H522 lung. The growth in the experiment on A549/ATCC NSCLC is 27.8%; in the experiment with 786-0 renal, -85.6% (active); in the experiment on COLO 205 colon, -53% (active); in the experiment with DU-145 prostate, -58.3% (active); in the experiment with K-562 leukemia, -44.5% (active); in the experiment with MALME-3M melanoma, -68.7% (active). The growth with MDA-MB-231 breast is -52.1% (active); with RXF 393 renal it was -43.9% (active); in the experiment with SF-268 CNS it was -80.9% (active); with SF-295 CNS, -4.34% (active); in the experiment on SF-539 CNS, -78% (active); in the experiment on M14 melanoma, -61.2% (active).

With `COc1cc(-c2csc(NC(=O)Nc3cc(C(F)(F)F)cc(C(F)(F)F)c3)n2)cc(OC)c1OC`, the growth in the experiment with NCI-H23 lung is 4.18% (active); in the experiment with NCI-H226 lung, 24.8%; in the experiment on HOP-62 NSCLC it was 13.1%; in the experiment with NCI-H460 lung, 10.9%; with HOP-92 NSCLC it was -25.9% (active); with NCI-H522 lung it was -14.6% (active). The growth in the experiment on A549/ATCC NSCLC was 11.9%; in the experiment with 786-0 renal, 13.4%; in the experiment on COLO 205 colon, 0.569% (active); in the experiment on DU-145 prostate it was 20.3%; with K-562 leukemia it was 17.5%; with MALME-3M melanoma it was 6.56% (active). Also, the growth with MDA-MB-231 breast was 14.4%; with RXF 393 renal it was 47%; with SF-268 CNS it was 32.7%; in the experiment on SF-295 CNS, -10.4% (active); in the experiment with SF-539 CNS it was 23%; in the experiment with M14 melanoma, 21.9%.

`O=C(O)c1ccc(-n2cc(CNc3ccc(Oc4ccccc4)cc3)c(-c3ccccc3)n2)cc1`: the growth in the experiment on NCI-H23 lung is 81.1%; with NCI-H226 lung, 99.3%; in the experiment on HOP-62 NSCLC it was 122%; with NCI-H460 lung, 90.2%; in the experiment with HOP-92 NSCLC, 89%; in the experiment with NCI-H522 lung it was 84.4%. In addition, the growth with A549/ATCC NSCLC is 76.5%; with 786-0 renal, 90.6%; in the experiment on COLO 205 colon, 101%; with DU-145 prostate, 99.8%; in the experiment with K-562 leukemia, 78.3%; with MALME-3M melanoma it was 88.6%. Further, the growth in the experiment on MDA-MB-231 breast was 92%; with RXF 393 renal, 86.9%; with SF-268 CNS, 90.2%; in the experiment with SF-295 CNS, 72.1%; with SF-539 CNS, 90.6%; in the experiment with M14 melanoma it was 97.2%.
